Where “and” joins values, the source holds several entries; their conditions need not be identical. Identical values can stand only once. Hit rate of the full screen: of about 5,500 compounds, about 2,000 (36%) were called active. Not shown: some 18% with an inconclusive outcome. Cut-off read from the data, not from the text of the source: active = normalized growth mostly below about 0.91 (no sharp cut-off); inconclusive = no clear call, values can overlap the other calls; inactive = mostly above about 0.92. The list shows a part of the results.
Assay: chemical genetic growth profiling, strain panel (AID 1159580);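 note: tested at 20 µM; growth read once vehicle control cultures reached saturation at 30 °C; 1 = growth at the plate median or of vehicle wells; lower values mean less growth of the strain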
Details: S. cerevisiae deletion strains, growth OD

Measured: normalized growth

NCC[C@@H](O)C(=O)N[C@@H]1C[C@H](N)[C@@H](O[C@H]2O[C@H](CN)[C@@H](O)[C@H](O)[C@H]2O)[C@H](O)[C@H]1O[C@H]1O[C@H](CO)[C@@H](O)[C@H](N)C1O (stereo partly specified)
inactive: locus YAL013W, strain DEP1, stronger effect = lower value 0.974 | locus YAL021C, strain ccr4, stronger effect = lower value 1.02 | locus YAL026C, strain drs2, stronger effect = lower value 1.02 | locus YAL030W, strain snc1, stronger effect = lower value 1.04 | locus YBL061C, strain skt5, stronger effect = lower value 1.03 | locus YBR009C, strain hhf1, stronger effect = lower value 1.03 | locus YBR021W, strain FUR4, stronger effect = lower value 0.96 | locus YBR023C, strain chs3, stronger effect = lower value 1.04 | locus YBR171W, strain sec66, stronger effect = lower value 1.04 | locus YBR229C, strain ROT2, stronger effect = lower value 0.999 | locus YBR231C, strain swc5, stronger effect = lower value 1.04 | locus YBR279W, strain paf1, stronger effect = lower value 1.03 | locus YCL011C, strain gbp2, stronger effect = lower value 1.03 | locus YCL016C, strain dcc1, stronger effect = lower value 1.04 | locus YCL029C, strain bik1, stronger effect = lower value 1.02 | locus YCL061C, strain MRC1, stronger effect = lower value 1.02 | locus YCL069W, strain vba3, stronger effect = lower value 1.04 | locus YCR088W, strain abp1, stronger effect = lower value 1.03 | locus YDL005C, strain med2, stronger effect = lower value 1.04 | locus YDL035C, strain GPR1, stronger effect = lower value 0.986 | locus YDL040C, strain nat1, stronger effect = lower value 1.04 | locus YDL074C, strain BRE1, stronger effect = lower value 0.983 | locus YDL101C, strain DUN1, stronger effect = lower value 0.999 | locus YDL185W, strain tfp1, stronger effect = lower value 1.02 | locus YDL192W, strain arf1, stronger effect = lower value 1.01 | locus YDR001C, strain nth1, stronger effect = lower value 1.02 | locus YDR069C, strain doa4, stronger effect = lower value 1.03 | locus YDR101C, strain arx1, stronger effect = lower value 0.998 | locus YDR137W, strain rgp1, stronger effect = lower value 1.04 | locus YDR159W, strain sac3, stronger effect = lower value 1.05 | locus YDR162C, strain NBP2, stronger effect = lower value 1.01 | locus YDR195W, strain ref2 1.08 | locus YDR297W, strain sur2, stronger effect = lower value 1.03 | locus YDR318W, strain mcm21, stronger effect = lower value 1.01 | locus YDR334W, strain swr1, stronger effect = lower value 1.01 | locus YDR335W, strain msn5, stronger effect = lower value 1.04 | locus YDR388W, stronger effect = lower value 1.01 | locus YDR392W, strain spt3, stronger effect = lower value 1.06 | locus YDR502C, strain sam2, stronger effect = lower value 1.01 | locus YEL003W, strain gim4, stronger effect = lower value 1.03 | locus YEL037C, strain rad23, stronger effect = lower value 1.03 | locus YEL061C, strain CIN8 (second series), stronger effect = lower value 1.04 | locus YEL061C, strain CIN8, stronger effect = lower value 1 | locus YER015W, strain faa2, stronger effect = lower value 1.03 | locus YER016W, strain bim1, stronger effect = lower value 1 | locus YER110C, stronger effect = lower value 1.03 | locus YER111C, strain swi4, stronger effect = lower value 1.03 | locus YER155C, strain BEM2 (second series), stronger effect = lower value 1.02 | locus YER155C, strain BEM2, stronger effect = lower value 1.01 | locus YER167W, strain BCK2, stronger effect = lower value 0.986 | locus YFR010W, strain ubp6, stronger effect = lower value 1.05 | locus YGL078C, strain dbp3, stronger effect = lower value 1 | locus YGL086W, strain mad1, stronger effect = lower value 1 | locus YGL167C, strain pmr1, stronger effect = lower value 1.03 | locus YGL173C, strain kem1, stronger effect = lower value 1.04 | locus YGL227W, strain vid30, stronger effect = lower value 1.05 | locus YGL240W, strain doc1, stronger effect = lower value 1.01 | locus YGL248W, strain PDE1, stronger effect = lower value 0.999 | locus YGL253W, strain hxk2, stronger effect = lower value 1.02 | locus YGR078C, strain PAC10, stronger effect = lower value 0.997 | locus YGR135W, strain pre9, stronger effect = lower value 0.988 | locus YGR252W, strain gcn5, stronger effect = lower value 0.944 | locus YHR013C, strain ard1, stronger effect = lower value 1.04 | locus YHR027C, strain rpn1, stronger effect = lower value 1.03 | locus YHR030C, strain SLT2, stronger effect = lower value 1.01 and 1.02 | locus YHR079C, strain IRE1 (second series), stronger effect = lower value 1.02 | locus YHR079C, strain IRE1, stronger effect = lower value 1.03 | locus YHR094C, strain hxt1, stronger effect = lower value 1.03 | locus YHR129C, strain ARP1, stronger effect = lower value 1.01 | locus YHR142W, strain chs7, stronger effect = lower value 1.06 | locus YHR200W, strain rpn10, stronger effect = lower value 1.02 | locus YIL066C, strain RNR3, stronger effect = lower value 1 | locus YIL073C, strain SPO22, stronger effect = lower value 1.19 | locus YIL125W, strain kgd1, stronger effect = lower value 1.01 | locus YIR030C, strain dcg1, stronger effect = lower value 1.03 | locus YJL092W, strain hpr5, stronger effect = lower value 1.03 | locus YJL095W, strain BCK1 (second series), stronger effect = lower value 1 | locus YJL095W, strain BCK1, stronger effect = lower value 0.999 and 1.02 | locus YJL115W, strain asf1, stronger effect = lower value 1.04 | locus YJL129C, strain trk1, stronger effect = lower value 1.07 | locus YJL134W, strain LCB3, stronger effect = lower value 1.01 | locus YJL154C, strain vps35, stronger effect = lower value 1.03 | locus YJL164C, strain tpk1, stronger effect = lower value 1.01 | locus YJL166W, strain qcr8, stronger effect = lower value 1.03 | locus YJL168C, strain set2, stronger effect = lower value 1.01 | locus YJL187C, strain SWE1 (second series), stronger effect = lower value 0.999 | locus YJL187C, strain SWE1, stronger effect = lower value 1.03 | locus YJR043C, strain POL32, stronger effect = lower value 0.983 | locus YJR066W, strain TOR1, stronger effect = lower value 0.975 | locus YJR075W, strain HOC1, stronger effect = lower value 0.995 | locus YKL009W, strain mrt4, stronger effect = lower value 1.02 | locus YKL068W, stronger effect = lower value 1.01 | locus YKL085W, strain MDH1 (second series), stronger effect = lower value 1.01 | locus YKL085W, strain MDH1, stronger effect = lower value 1.01 | locus YKL160W, strain elf1, stronger effect = lower value 1.01 | locus YKR001C, strain vps1, stronger effect = lower value 1.01 | locus YKR026C, strain gcn3, stronger effect = lower value 1.07 | locus YKR091W, strain srl3, stronger effect = lower value 1.01 | locus YLL001W, strain dnm1, stronger effect = lower value 1.02 | locus YLL026W, stronger effect = lower value 1.01 | locus YLL041C, strain sdh2, stronger effect = lower value 1.03 | locus YLR027C, strain aat2, stronger effect = lower value 1.02 | locus YLR039C, strain RIC1, stronger effect = lower value 1.04 | locus YLR058C, strain SHM2, stronger effect = lower value 1.01 | locus YLR102C, strain apc9, stronger effect = lower value 1.01 | locus YLR113W, strain HOG1, stronger effect = lower value 1.03 | locus YLR221C, strain rsa3, stronger effect = lower value 1.01 | locus YLR258W, strain gsy2, stronger effect = lower value 1.02 | locus YLR262C, strain YPT6 (second series), stronger effect = lower value 1.03 | locus YLR262C, strain YPT6, stronger effect = lower value 1.04 | locus YLR268W, strain sec22, stronger effect = lower value 1.04 | locus YLR320W, strain mms22, stronger effect = lower value 1.03 | locus YLR330W, strain CHS5, stronger effect = lower value 1.01 | locus YLR342W, strain FKS1 (second series), stronger effect = lower value 0.966 | locus YLR342W, strain FKS1, stronger effect = lower value 1.03 | locus YLR357W, strain rsc2, stronger effect = lower value 1.09 | locus YLR370C, strain arc18, stronger effect = lower value 1.03 | locus YLR371W, strain rom2, stronger effect = lower value 1.01 | locus YLR384C, strain iki3, stronger effect = lower value 1.03 | locus YLR418C, strain cdc73, stronger effect = lower value 1.01 | locus YML016C, strain PPZ1, stronger effect = lower value 1.01 | locus YML032C, strain rad52, stronger effect = lower value 1.01 | locus YML120C, strain ndi1, stronger effect = lower value 1.02 | locus YML124C, strain tub3, stronger effect = lower value 1.01 | locus YMR058W, strain fet3, stronger effect = lower value 1.04 | locus YMR078C, strain ctf18, stronger effect = lower value 1.02 | locus YMR125W, strain sto1, stronger effect = lower value 1.06 | locus YMR129W, stronger effect = lower value 1.03 | locus YMR205C, strain PFK2, stronger effect = lower value 1.05 | locus YMR223W, strain ubp8, stronger effect = lower value 1.01 | locus YMR231W, strain pep5, stronger effect = lower value 1.03 | locus YMR263W, strain SAP30, stronger effect = lower value 1 | locus YMR307W, strain GAS1, stronger effect = lower value 0.921 | locus YNL067W, strain RPL9B, stronger effect = lower value 0.992 | locus YNL071W, strain lat1, stronger effect = lower value 1.02 | locus YNL153C, strain GIM3, stronger effect = lower value 0.996 | locus YNL183C, strain NPR1, stronger effect = lower value 0.952 | locus YNL209W, strain ssb2, stronger effect = lower value 1.02 | locus YNL233W, strain BNI4, stronger effect = lower value 1.02 | locus YNL248C, strain rpa49, stronger effect = lower value 0.984 | locus YNL250W, strain rad50, stronger effect = lower value 1.01 | locus YNL271C, strain bni1, stronger effect = lower value 1.02 | locus YNL298W, strain CLA4, stronger effect = lower value 1.02 | locus YNL307C, strain MCK1, stronger effect = lower value 1.02 | locus YNL322C, strain KRE1 (second series), stronger effect = lower value 1.04 | locus YNL322C, strain KRE1, stronger effect = lower value 1.01 | locus YNR049C, strain mso1, stronger effect = lower value 1.03 | locus YNR052C, strain pop2, stronger effect = lower value 1.02 | locus YOL006C, strain TOP1, stronger effect = lower value 0.932 | locus YOL012C, strain htz1 0.906 | locus YOL147C, strain pex11, stronger effect = lower value 1.02 | locus YOR001W, strain rrp6, stronger effect = lower value 1.05 | locus YOR061W, strain CKA2, stronger effect = lower value 1.01 | locus YOR069W, strain VPS5, stronger effect = lower value 1.01 | locus YOR070C, strain gyp1, stronger effect = lower value 1.03 | locus YOR080W, strain dia2, stronger effect = lower value 1.05 | locus YOR083W, strain WHI5, stronger effect = lower value 1.02 | locus YOR106W, strain vam3, stronger effect = lower value 1.04 | locus YOR136W, strain idh2, stronger effect = lower value 1.02 | locus YOR144C, strain elg1, stronger effect = lower value 1.02 | locus YOR184W, strain ser1, stronger effect = lower value 1.03 | locus YOR231W, strain MKK1, stronger effect = lower value 1 | locus YOR265W, strain rbl2, stronger effect = lower value 1.04 | locus YOR270C, strain vph1, stronger effect = lower value 1.05 | locus YOR290C, strain snf2, stronger effect = lower value 1.04 | locus YOR316C, strain cot1, stronger effect = lower value 1.02 | locus YPL051W, strain arl3, stronger effect = lower value 1.02 | locus YPL078C, strain atp4, stronger effect = lower value 1.03 | locus YPL106C, strain sse1, stronger effect = lower value 1.07 | locus YPL240C, strain hsp82, stronger effect = lower value 1.02 | locus YPL256C, strain CLN2, stronger effect = lower value 1.04 | locus YPR119W, strain clb2, stronger effect = lower value 1.01 | locus YPR141C, strain kar3, stronger effect = lower value 1.01 | locus YPR163C, strain tif3, stronger effect = lower value 1.02 | locus YPR167C, strain met16, stronger effect = lower value 1.02 | strain wtn01, stronger effect = lower value 1.01

— PubChem BioAssay AID1159580 (chemical genetic matrix, 2015)
